Screens deposited in PubChem by Emory University Molecular Libraries Screening Center.
This excerpt belongs to a sample that is enriched for hits.
14-3-3g Raf: modulators of 14-3-3 gamma protein binding, primary screen, biochemical, fluorescence polarization; 14-3-3 protein gamma (Homo sapiens), P61981; FP, 14-3-3gamma / TMR-pS259-Raf peptide binding; inhibition, % at 40 µM; 160,000 tested, 0.19% active; AID 422, 2006; in the data active = inhibition above about 30%
Target sequence (P61981 whole entry, looked up): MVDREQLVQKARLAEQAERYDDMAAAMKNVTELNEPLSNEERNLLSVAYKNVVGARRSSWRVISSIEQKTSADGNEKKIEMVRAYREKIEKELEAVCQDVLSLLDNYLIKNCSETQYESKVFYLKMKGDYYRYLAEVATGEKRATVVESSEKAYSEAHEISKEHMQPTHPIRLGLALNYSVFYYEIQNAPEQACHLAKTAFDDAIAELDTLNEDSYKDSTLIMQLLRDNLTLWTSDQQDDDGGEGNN
Each line names hits and unclear results; the compound was inactive in the other large screens.

CNCCc1c[nH]c2ccccc12	none
CN(C)c1ccc(NC(=O)CN2C(=O)CN=C(c3ccccc3Cl)c3cc(Cl)ccc32)cc1	none
COc1cc(CC2C(=O)N(C)C(=O)N(C)C2=O)ccc1OCc1ccccc1	none
O=c1[nH]c2ccccc2c(=O)n1-c1ccc(F)cc1	none
O=[N+]([O-])c1c(NCCO)ccc2nonc12	none
O=C1NC(=O)C2(C(=O)N1)C(c1ccc(F)cc1)NC(=O)NC2c1ccc(F)cc1 (stereo unspecified)	none
N#Cc1c(Cl)c(Cl)nc(N2CCCNCC2)c1Cl	none
COC(=O)C1C2NC(=S)N(c3ccc(F)cc3)C1(C)Oc1c(O)cc(C(C)(C)C)cc12 (stereo unspecified)	none
Nc1ccc2nonc2c1[N+](=O)[O-]	14-3-3g Raf 31.2
O=c1c2ccccc2nc(C=Cc2ccc(F)cc2)n1-c1ccc(Br)cc1	none
CCCN(CCC)c1ccc([N+](=O)[O-])c2nonc12	none
CN1C(=O)C(Cc2cccc3ccccc23)C(=O)N(C)C1=O	none
COc1cc(OC)c(OC)cc1CC1C(=O)N(C)C(=O)N(C)C1=O	14-3-3g Raf 65.6
CN1C(=O)C(Cc2c[nH]c3ccccc23)C(=O)N(C)C1=O	14-3-3g Raf 81.5
C=CCN1C(=O)NC(=O)C(Cc2ccc(OC)c(OC)c2)C1=O (stereo unspecified)	none
